Results from the supplement of paper PMC8291772.
± gives the standard error. The full ranking holds about 1,300 sequences; the median of “fluorescence a.u.” is about 420, and the highest 2% start at about 1,100. This excerpt belongs to a sample that is enriched for the highest values.

Target: terminal deoxynucleotidyl transferase (calf thymus) (UniProt P06526)
Experiment: TdT poly-dT extension signal (Cy3 hybridisation fluorescence, uncapped minus capped) (fluorescence a.u.); higher = more efficient initiation of TdT extension
Details: initiator chemistry: 2'-O-methyl-RNA, free 3'-OH (5'-tethered via HEG linker)
Method: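 All mono- to pentamer 2'-O-methyl-RNA initiators were made by photolithographic in situ synthesis (3'-NPPOC amidites, reverse direction, free 3'-OH) on glass on a hexaethylene glycol linker. Each was made in uncapped and DMTr-dT-capped versions, about 11 replicates each. Arrays were extended with calf thymus TdT (0.2 U/uL), 100 uM dTTP and 0.25 mM CoCl2 for 120 min at 37 C, hybridised with an rA18-Cy3 probe and scanned at 532 nm. The value is the mean uncapped minus the mean capped signal. IDs are written 3'->5' and are reversed to 5'->3'; all nucleotides are 2'-OMe.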

Sequence of terminal deoxynucleotidyl transferase (calf thymus) (P06526 whole entry): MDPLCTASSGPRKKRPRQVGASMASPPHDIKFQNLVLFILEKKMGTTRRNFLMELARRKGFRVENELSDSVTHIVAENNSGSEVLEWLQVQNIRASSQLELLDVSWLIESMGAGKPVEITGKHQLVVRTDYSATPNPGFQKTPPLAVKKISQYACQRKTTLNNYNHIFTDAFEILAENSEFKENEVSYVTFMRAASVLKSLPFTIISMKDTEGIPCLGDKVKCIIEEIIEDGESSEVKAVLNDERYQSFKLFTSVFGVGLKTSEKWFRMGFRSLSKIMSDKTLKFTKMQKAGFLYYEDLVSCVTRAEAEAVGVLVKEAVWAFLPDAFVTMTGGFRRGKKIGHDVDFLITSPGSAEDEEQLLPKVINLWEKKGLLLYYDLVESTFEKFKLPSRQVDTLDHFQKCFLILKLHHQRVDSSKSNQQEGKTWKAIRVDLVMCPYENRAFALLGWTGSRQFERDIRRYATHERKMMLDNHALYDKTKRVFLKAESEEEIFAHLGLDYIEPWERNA

Sequence	TdT poly-dT extension signal
AGAGA	827 ± 77
UCGC	1140 ± 90
UCGCU	401 ± 25
AGGGC	1120 ± 71
GAAAA	1340 ± 160
GAAAG	560 ± 51
CCUU	343 ± 26
ACAUC	447 ± 23
UAGU	371 ± 23
UUUAC	399 ± 22
GAGGG	362 ± 32
GGAG	374 ± 20
CAACA	373 ± 34
AAGAU	506 ± 39
CGGAG	465 ± 66
AUUC	339 ± 23
AGUGG	280 ± 18
CAUG	261 ± 26
CAAG	600 ± 36
AAUUU	252 ± 27
UCUG	199 ± 16
GAAGC	1060 ± 81
GGCUG	287 ± 31
AAUGA	403 ± 20
CGUGA	389 ± 45
UCAGC	1040 ± 72

Sequence	TdT poly-dT extension signal
GCAG	492 ± 30
UAAGC	1190 ± 89
GCCGG	264 ± 21
CAGC	1170 ± 110
UCACG	290 ± 31
GAAAC	1000 ± 140
GAUUA	366 ± 28
GCGC	946 ± 73
CCCGC	1200 ± 97
CGCCG	324 ± 46
CAGCA	560 ± 60
GACCA	345 ± 31
UCACC	396 ± 31
UUCGC	1170 ± 79
AAGGC	1170 ± 40
CUCCG	194 ± 14
UCGA	592 ± 34
CCUA	528 ± 39
CUCC	396 ± 35
AACAG	567 ± 34
UAGGG	313 ± 21
AAUUA	354 ± 22
GCGGG	285 ± 16
CCCCC	425 ± 34
UAACA	312 ± 21
GCAAA	1260 ± 170

Sequence	TdT poly-dT extension signal
AUUGG	176 ± 11
AAUG	175 ± 23
UCAGA	821 ± 37
CAGUC	521 ± 42
AAAU	568 ± 46
AAUGC	1140 ± 77
AAUGG	219 ± 18
GGCUU	336 ± 21
CCUAG	353 ± 33
UCAUU	329 ± 26
CAGU	512 ± 30
UGGU	453 ± 25
CCCG	312 ± 43
UCGCA	463 ± 31
CCAGC	1240 ± 140
UGUGC	1360 ± 95
UCGGU	469 ± 22
CAGUA	544 ± 58
GGCGG	310 ± 26
UUUAA	472 ± 39
CUCAG	488 ± 37
ACAAA	1170 ± 100
AAAGU	535 ± 51
CAAGG	388 ± 18
ACCAG	559 ± 61
CGUCA	307 ± 18

Sequence	TdT poly-dT extension signal
AGGAU	433 ± 28
AAAAG	572 ± 40
CGUAC	482 ± 33
UUAC	418 ± 28
UGUGA	362 ± 29
GGUAG	272 ± 28
UAAG	401 ± 44
CGGUU	300 ± 22
CCACC	410 ± 37
GGAGC	1340 ± 130
CGUGC	1220 ± 81
ACAGA	899 ± 79
UGUG	149 ± 15
CGAU	429 ± 24
CUAGC	785 ± 76
GUAAC	558 ± 40
CUGUC	440 ± 40
CCCAU	552 ± 28
GCGAA	1000 ± 120
AACUC	504 ± 22
GAUA	432 ± 34
CAAGA	858 ± 93
CGUAU	326 ± 32
ACCUA	571 ± 34
CAGCU	361 ± 26
CGUG	298 ± 26

Sequence	TdT poly-dT extension signal
GGGGG	472 ± 39
AUACG	244 ± 16
UUGCU	326 ± 35
CCGGC	929 ± 50
CCAA	1060 ± 95
UUCGA	389 ± 32
GGUGU	484 ± 37
CACUG	276 ± 22
GGCUA	621 ± 50
ACAAG	613 ± 60
CAAAU	657 ± 54
UUUCA	224 ± 24
GCGCA	351 ± 19
UCAGG	384 ± 36
AUCAC	729 ± 63
GGUGC	1450 ± 72
GGGCG	330 ± 32
CGAGC	1020 ± 61
UUUCU	226 ± 34
CUAUA	436 ± 37
UACGC	1190 ± 92
UUCG	159 ± 17
GCAAC	935 ± 81
CAGGC	1060 ± 81
UGCGG	324 ± 29
AACUA	675 ± 34

Sequence	TdT poly-dT extension signal
GAAUU	321 ± 24
AACCG	293 ± 26
AAUAC	583 ± 71
CCUGG	221 ± 18
CCGCG	351 ± 19
GUUG	156 ± 11
UCCGC	1090 ± 36
CCAAC	725 ± 53
GCGGA	554 ± 28
CGCUG	264 ± 25
GCUUG	230 ± 30
CCAAA	1170 ± 64
CACGG	422 ± 55
GGGCA	291 ± 26
GUGAA	729 ± 86
ACUCG	256 ± 14
ACCAC	681 ± 58
AUUAU	330 ± 49
UUCGU	500 ± 42
GGAC	724 ± 120
CUCUU	266 ± 14
CCAG	470 ± 39
GUCUA	477 ± 45
CUCGU	483 ± 44
UGAAA	894 ± 54
GCAA	841 ± 41

Sequence	TdT poly-dT extension signal
AGUG	231 ± 23
ACAA	1060 ± 140
AUCAG	458 ± 47
GCCAG	491 ± 83
CGGCU	341 ± 24
UAAA	764 ± 51
GAAA	879 ± 110
GACGC	1120 ± 110
GGUC	489 ± 33
AACUU	369 ± 22
GGUA	376 ± 23
CAAGC	1300 ± 67
CGUUU	232 ± 14
CAAA	1010 ± 77
AUAGG	266 ± 22
AAGG	383 ± 41
CAUU	293 ± 19
CGCU	427 ± 65
GAACG	310 ± 29
GUCUG	218 ± 15
UUAGG	271 ± 26
UUCAU	442 ± 20
CCCCG	227 ± 18
AACGA	620 ± 72
AGAG	491 ± 39
CAUGC	1140 ± 140

Sequence	TdT poly-dT extension signal
GGGC	1320 ± 130
CACAU	469 ± 23
AGUGC	1230 ± 130
UAAGG	350 ± 28
GACUU	318 ± 22
UAAAA	1190 ± 120
GCCG	192 ± 16
UGCAA	770 ± 77
AGGAG	436 ± 25
UAAAG	531 ± 53
CAAAA	1140 ± 66
GGUG	210 ± 18
GUAUG	157 ± 12
AAAG	538 ± 32
AAAA	1010 ± 74
GGCAU	577 ± 48
CAUGG	217 ± 15
CAGGU	493 ± 28
AUGUG	141 ± 13
GAGGC	1040 ± 84
AGAA	990 ± 120
GUAAU	383 ± 30
AAAGC	1270 ± 67
GACA	349 ± 28
CGGGC	1070 ± 81
CAAAG	703 ± 58

Sequence	TdT poly-dT extension signal
UACG	231 ± 24
UUAUA	375 ± 34
GCCAA	696 ± 70
AUUCC	377 ± 21
AGUU	341 ± 23
UCGAU	402 ± 31
CACA	425 ± 22
CUUAC	422 ± 38
UUGG	177 ± 12
CCUUC	341 ± 33
CCAGA	833 ± 99
UGGA	586 ± 52
AAAAA	1140 ± 80
UCGG	302 ± 31
AAUAA	788 ± 62
CAUGU	374 ± 35
AGCGA	556 ± 38
AGAGC	1140 ± 83
